# Measurements from article PMC11006913.
# Key:
# Test in all cases: PBM; 200 nM protein, PBS
# Conditions in all cases: dsDNA, one strand shown
# HOXA2 [1] = target: HOXA2 (Homo sapiens, UniProt O43364 129-215, R185T)
# HOXA2 [2] = target: HOXA2 (Homo sapiens, UniProt O43364 129-215, R185K)
# HOXA2 [3] = target: HOXA2 (Homo sapiens, UniProt O43364 129-215, Y150S)
# HOXA2 [4] = target: HOXA2 (Homo sapiens, UniProt O43364 129-215)
# NKX3-2 [5] = target: NKX3-2 (Homo sapiens, UniProt P78367 192-278, P234S)
# NKX3-2 (Homo sapiens, UniProt P78367 192-278, P234S), sequence (P78367 192-278 P234S): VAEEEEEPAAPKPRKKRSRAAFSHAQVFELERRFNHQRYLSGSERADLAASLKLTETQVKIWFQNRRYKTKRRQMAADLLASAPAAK
# NKX3-2 [6] = target: NKX3-2 (Homo sapiens, UniProt P78367 192-278)
# NKX3-2 (Homo sapiens, UniProt P78367 192-278), sequence (P78367 192-278): as the sequence (P78367 192-278 P234S) above, with S43P counted along it
# VAX1 [7] = target: VAX1 (Homo sapiens, UniProt Q5SQQ9 86-172, T142I)
# VAX1 (Homo sapiens, UniProt Q5SQQ9 86-172, T142I), sequence (Q5SQQ9 86-172 T142I): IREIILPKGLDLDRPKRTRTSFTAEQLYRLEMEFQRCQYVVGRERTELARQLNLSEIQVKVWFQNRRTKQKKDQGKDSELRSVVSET
# VAX1 [8] = target: VAX1 (Homo sapiens, UniProt Q5SQQ9 86-172)
# VAX1 (Homo sapiens, UniProt Q5SQQ9 86-172), sequence (Q5SQQ9 86-172): as the sequence (Q5SQQ9 86-172 T142I) above, with I57T counted along it
# VAX1 [9] = target: VAX1 (Homo sapiens, UniProt Q5SQQ9 86-172, K157R)
# VAX1 (Homo sapiens, UniProt Q5SQQ9 86-172, K157R), sequence (Q5SQQ9 86-172 K157R): as the sequence (Q5SQQ9 86-172 T142I) above, with I57T, K72R counted along it
# HOXB9 [10] = target: HOXB9 (Homo sapiens, UniProt P17482 171-250)
# HOXB9 (Homo sapiens, UniProt P17482 171-250), sequence (P17482 171-250): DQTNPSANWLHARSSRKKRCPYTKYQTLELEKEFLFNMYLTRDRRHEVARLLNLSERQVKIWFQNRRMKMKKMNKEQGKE
# HOXD13 [11] = target: HOXD13 (Homo sapiens, UniProt P35453 263-343)
# HOXD13 (Homo sapiens, UniProt P35453 263-343), sequence (P35453 263-343): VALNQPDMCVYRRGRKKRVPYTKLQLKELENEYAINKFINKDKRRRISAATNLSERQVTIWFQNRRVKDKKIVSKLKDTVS
# HOXD13 [12] = target: HOXD13 (Homo sapiens, UniProt P35453 263-343, T313A)
# HOXD13 (Homo sapiens, UniProt P35453 263-343, T313A), sequence (P35453 263-343 T313A): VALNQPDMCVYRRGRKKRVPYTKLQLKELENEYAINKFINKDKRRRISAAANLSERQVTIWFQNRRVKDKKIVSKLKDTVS
# ALX3 [13] = target: ALX3 (Homo sapiens, UniProt O95076 139-225, N203Q)
# ALX3 (Homo sapiens, UniProt O95076 139-225, N203Q), sequence (O95076 139-225 N203Q): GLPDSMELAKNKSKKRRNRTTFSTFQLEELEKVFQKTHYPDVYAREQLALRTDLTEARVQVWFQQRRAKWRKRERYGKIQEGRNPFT
# ALX3 [14] = target: ALX3 (Homo sapiens, UniProt O95076 139-225)
# ALX3 (Homo sapiens, UniProt O95076 139-225), sequence (O95076 139-225): as the sequence (O95076 139-225 N203Q) above, with Q65N counted along it
# HOXB9 [15] = target: HOXB9 (Homo sapiens, UniProt P17482 171-250, R186Q)
# HOXB9 (Homo sapiens, UniProt P17482 171-250, R186Q), sequence (P17482 171-250 R186Q): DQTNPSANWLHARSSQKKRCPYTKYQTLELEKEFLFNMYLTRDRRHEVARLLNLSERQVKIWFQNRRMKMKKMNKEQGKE
# ALX3 [16] = target: ALX3 (Homo sapiens, UniProt O95076 139-225, N203S)
# ALX3 (Homo sapiens, UniProt O95076 139-225, N203S), sequence (O95076 139-225 N203S): as the sequence (O95076 139-225 N203Q) above, with Q65S counted along it
# HOXA2 (Homo sapiens, UniProt O43364 129-215), sequence (O43364 129-215): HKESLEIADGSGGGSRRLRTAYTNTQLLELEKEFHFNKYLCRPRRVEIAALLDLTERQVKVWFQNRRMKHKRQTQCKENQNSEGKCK
# HOXA2 (Homo sapiens, UniProt O43364 129-215, Y150S), sequence (O43364 129-215 Y150S): as the sequence (O43364 129-215) above, with Y22S counted along it
# HOXA2 (Homo sapiens, UniProt O43364 129-215, R185T), sequence (O43364 129-215 R185T): as the sequence (O43364 129-215) above, with R57T counted along it
# HOXA2 (Homo sapiens, UniProt O43364 129-215, R185K), sequence (O43364 129-215 R185K): as the sequence (O43364 129-215) above, with R57K counted along it
sequence,measurement,setting,value
CGAGAGGC,binding signal,HOXA2 [1],"7.16 upbm affinity estimate (log intensity, higher = more binding, comparable within an allelic series)"
same,binding signal,HOXA2 [2],"10.3 upbm affinity estimate (log intensity, higher = more binding, comparable within an allelic series)"
same,binding signal,HOXA2 [3],"10.4 upbm affinity estimate (log intensity, higher = more binding, comparable within an allelic series)"
same,binding signal,HOXA2 [4],"7.01 upbm affinity estimate (log intensity, higher = more binding, comparable within an allelic series)"
CTGGGGCC,binding signal,HOXA2 [1],"7.14 upbm affinity estimate (log intensity, higher = more binding, comparable within an allelic series)"
same,binding signal,HOXA2 [2],"10.1 upbm affinity estimate (log intensity, higher = more binding, comparable within an allelic series)"
same,binding signal,HOXA2 [3],"10.3 upbm affinity estimate (log intensity, higher = more binding, comparable within an allelic series)"
same,binding signal,HOXA2 [4],"7.16 upbm affinity estimate (log intensity, higher = more binding, comparable within an allelic series)"
AGAGCCCC,binding signal,HOXA2 [1],"7.28 upbm affinity estimate (log intensity, higher = more binding, comparable within an allelic series)"
same,binding signal,HOXA2 [2],"10.2 upbm affinity estimate (log intensity, higher = more binding, comparable within an allelic series)"
same,binding signal,HOXA2 [3],"10.3 upbm affinity estimate (log intensity, higher = more binding, comparable within an allelic series)"
same,binding signal,HOXA2 [4],"7.25 upbm affinity estimate (log intensity, higher = more binding, comparable within an allelic series)"
CATTATGG,binding signal,HOXA2 [1],"10.5 upbm affinity estimate (log intensity, higher = more binding, comparable within an allelic series)"
same,binding signal,HOXA2 [2],"12.3 upbm affinity estimate (log intensity, higher = more binding, comparable within an allelic series)"
same,binding signal,HOXA2 [3],"10.7 upbm affinity estimate (log intensity, higher = more binding, comparable within an allelic series)"
same,binding signal,HOXA2 [4],"10.9 upbm affinity estimate (log intensity, higher = more binding, comparable within an allelic series)"
AACCGGGC,binding signal,HOXA2 [1],"7.08 upbm affinity estimate (log intensity, higher = more binding, comparable within an allelic series)"
same,binding signal,HOXA2 [2],"10.3 upbm affinity estimate (log intensity, higher = more binding, comparable within an allelic series)"
same,binding signal,HOXA2 [3],"10.3 upbm affinity estimate (log intensity, higher = more binding, comparable within an allelic series)"
same,binding signal,NKX3-2 [5],"10.4 upbm affinity estimate (log intensity, higher = more binding, comparable within an allelic series)"
same,binding signal,HOXA2 [4],"7.35 upbm affinity estimate (log intensity, higher = more binding, comparable within an allelic series)"
same,binding signal,NKX3-2 [6],"10.4 upbm affinity estimate (log intensity, higher = more binding, comparable within an allelic series)"
GTAATGAC,binding signal,HOXA2 [1],"12 upbm affinity estimate (log intensity, higher = more binding, comparable within an allelic series)"
same,binding signal,HOXA2 [2],"13.1 upbm affinity estimate (log intensity, higher = more binding, comparable within an allelic series)"
same,binding signal,VAX1 [7],"12.3 upbm affinity estimate (log intensity, higher = more binding, comparable within an allelic series)"
same,binding signal,HOXA2 [3],"10.8 upbm affinity estimate (log intensity, higher = more binding, comparable within an allelic series)"
same,binding signal,HOXA2 [4],"12.1 upbm affinity estimate (log intensity, higher = more binding, comparable within an allelic series)"
CTCATTAC,binding signal,HOXA2 [1],"12.5 upbm affinity estimate (log intensity, higher = more binding, comparable within an allelic series)"
same,binding signal,HOXA2 [2],"13.2 upbm affinity estimate (log intensity, higher = more binding, comparable within an allelic series)"
same,binding signal,VAX1 [8],"13 upbm affinity estimate (log intensity, higher = more binding, comparable within an allelic series)"
same,binding signal,VAX1 [7],"12.7 upbm affinity estimate (log intensity, higher = more binding, comparable within an allelic series)"
same,binding signal,HOXA2 [3],"10.8 upbm affinity estimate (log intensity, higher = more binding, comparable within an allelic series)"
same,binding signal,HOXA2 [4],"12.3 upbm affinity estimate (log intensity, higher = more binding, comparable within an allelic series)"
same,binding signal,VAX1 [9],"12.8 upbm affinity estimate (log intensity, higher = more binding, comparable within an allelic series)"
TCATTAGA,binding signal,HOXA2 [1],"12.1 upbm affinity estimate (log intensity, higher = more binding, comparable within an allelic series)"
same,binding signal,HOXA2 [2],"13 upbm affinity estimate (log intensity, higher = more binding, comparable within an allelic series)"
same,binding signal,VAX1 [8],"12.8 upbm affinity estimate (log intensity, higher = more binding, comparable within an allelic series)"
same,binding signal,VAX1 [7],"12.5 upbm affinity estimate (log intensity, higher = more binding, comparable within an allelic series)"
same,binding signal,HOXA2 [3],"10.6 upbm affinity estimate (log intensity, higher = more binding, comparable within an allelic series)"
same,binding signal,HOXA2 [4],"12.1 upbm affinity estimate (log intensity, higher = more binding, comparable within an allelic series)"
same,binding signal,VAX1 [9],"12.5 upbm affinity estimate (log intensity, higher = more binding, comparable within an allelic series)"
CAATCACA,binding signal,HOXA2 [1],"9.53 upbm affinity estimate (log intensity, higher = more binding, comparable within an allelic series)"
same,binding signal,HOXA2 [2],"11.8 upbm affinity estimate (log intensity, higher = more binding, comparable within an allelic series)"
same,binding signal,HOXA2 [3],"10.8 upbm affinity estimate (log intensity, higher = more binding, comparable within an allelic series)"
same,binding signal,HOXA2 [4],"9.4 upbm affinity estimate (log intensity, higher = more binding, comparable within an allelic series)"
GCTCATTA,binding signal,HOXA2 [1],"12.7 upbm affinity estimate (log intensity, higher = more binding, comparable within an allelic series)"
same,binding signal,HOXA2 [2],"13.2 upbm affinity estimate (log intensity, higher = more binding, comparable within an allelic series)"
same,binding signal,VAX1 [8],"13.1 upbm affinity estimate (log intensity, higher = more binding, comparable within an allelic series)"
same,binding signal,VAX1 [7],"12.8 upbm affinity estimate (log intensity, higher = more binding, comparable within an allelic series)"
same,binding signal,HOXA2 [3],"10.5 upbm affinity estimate (log intensity, higher = more binding, comparable within an allelic series)"
same,binding signal,HOXA2 [4],"12.5 upbm affinity estimate (log intensity, higher = more binding, comparable within an allelic series)"
same,binding signal,VAX1 [9],"12.7 upbm affinity estimate (log intensity, higher = more binding, comparable within an allelic series)"
AACCTAAT,binding signal,HOXA2 [1],"10.5 upbm affinity estimate (log intensity, higher = more binding, comparable within an allelic series)"
same,binding signal,HOXA2 [2],"12.1 upbm affinity estimate (log intensity, higher = more binding, comparable within an allelic series)"
same,binding signal,HOXA2 [3],"10.6 upbm affinity estimate (log intensity, higher = more binding, comparable within an allelic series)"
same,binding signal,HOXA2 [4],"10.3 upbm affinity estimate (log intensity, higher = more binding, comparable within an allelic series)"
AATTGCTC,binding signal,HOXA2 [1],"10.4 upbm affinity estimate (log intensity, higher = more binding, comparable within an allelic series)"
same,binding signal,HOXA2 [2],"12 upbm affinity estimate (log intensity, higher = more binding, comparable within an allelic series)"
same,binding signal,HOXA2 [3],"10.6 upbm affinity estimate (log intensity, higher = more binding, comparable within an allelic series)"
same,binding signal,HOXA2 [4],"10.2 upbm affinity estimate (log intensity, higher = more binding, comparable within an allelic series)"
TGTGTAAA,binding signal,HOXB9 [10],"9.82 upbm affinity estimate (log intensity, higher = more binding, comparable within an allelic series)"
same,binding signal,HOXD13 [11],"11.1 upbm affinity estimate (log intensity, higher = more binding, comparable within an allelic series)"
same,binding signal,HOXD13 [12],"11 upbm affinity estimate (log intensity, higher = more binding, comparable within an allelic series)"
ACAACTTA,binding signal,HOXA2 [1],"9.5 upbm affinity estimate (log intensity, higher = more binding, comparable within an allelic series)"
same,binding signal,HOXA2 [3],"10.7 upbm affinity estimate (log intensity, higher = more binding, comparable within an allelic series)"
same,binding signal,HOXA2 [4],"9.5 upbm affinity estimate (log intensity, higher = more binding, comparable within an allelic series)"
GTTTGCAA,binding signal,HOXA2 [1],"8.76 upbm affinity estimate (log intensity, higher = more binding, comparable within an allelic series)"
same,binding signal,HOXA2 [4],"8.78 upbm affinity estimate (log intensity, higher = more binding, comparable within an allelic series)"
ATAGAAAT,binding signal,HOXA2 [1],"9.28 upbm affinity estimate (log intensity, higher = more binding, comparable within an allelic series)"
same,binding signal,HOXA2 [4],"9.2 upbm affinity estimate (log intensity, higher = more binding, comparable within an allelic series)"
CATCTACG,binding signal,HOXA2 [1],"8.85 upbm affinity estimate (log intensity, higher = more binding, comparable within an allelic series)"
same,binding signal,HOXA2 [3],"10.7 upbm affinity estimate (log intensity, higher = more binding, comparable within an allelic series)"
same,binding signal,HOXA2 [4],"9.05 upbm affinity estimate (log intensity, higher = more binding, comparable within an allelic series)"
AATGTGAA,binding signal,HOXB9 [10],"10 upbm affinity estimate (log intensity, higher = more binding, comparable within an allelic series)"
same,binding signal,ALX3 [13],"8.3 upbm affinity estimate (log intensity, higher = more binding, comparable within an allelic series)"
same,binding signal,ALX3 [14],"9.35 upbm affinity estimate (log intensity, higher = more binding, comparable within an allelic series)"
same,binding signal,HOXB9 [15],"9.94 upbm affinity estimate (log intensity, higher = more binding, comparable within an allelic series)"
same,binding signal,ALX3 [16],"8.37 upbm affinity estimate (log intensity, higher = more binding, comparable within an allelic series)"
CCATTTTC,binding signal,HOXB9 [10],"10.1 upbm affinity estimate (log intensity, higher = more binding, comparable within an allelic series)"
same,binding signal,HOXB9 [15],"10 upbm affinity estimate (log intensity, higher = more binding, comparable within an allelic series)"
AAACATAA,binding signal,HOXA2 [1],"9.4 upbm affinity estimate (log intensity, higher = more binding, comparable within an allelic series)"
same,binding signal,HOXA2 [4],"9.53 upbm affinity estimate (log intensity, higher = more binding, comparable within an allelic series)"
